Data taken from article PMC7826789 (International Journal of Molecular Sciences, 2021).

What follows are compounds tested on IKBKE.
For `Cl.O=C1Nc2ccc(-c3cccnc3)cc2C1=Cc1cc(Br)c(O)c(Br)c1` [GW429374A], the Kinases covered was “IKBKE”.
For `Cc1cc(O)cc(C)c1/C=C/c1cncc(C(N)=O)c1` [GW435821X], the Kinases covered was “IKBKE”.
For `COc1cc(/C=N/Nc2ncnc3[nH]ncc23)ccc1O` [GW578748X], the Kinases covered was “IKBKE”.

The compounds below were run on INSR.
`COc1cc(N2CCN(C(C)C)CC2)ccc1Nc1nc(Nc2ccc(F)cc2C(=O)NC[C@@H](O)CO)c2cc[nH]c2n1` [GSK1392956A] was tested, and the Kinases covered was “INSR”.
In the case of `COc1cc(C)c(N(C)C(=O)CN(C)C)cc1Nc1nc(Nc2cccc(F)c2C(N)=O)c2cc[nH]c2n1` [GSK2219385], the Kinases covered is reported as “INSR”.
For `CCc1cc(Nc2nccc(-c3c(-c4ccc(OC)c(C(=O)Nc5c(F)cccc5F)c4)nc4ccccn34)n2)c(OC)cc1N1CCC(N2CCN(S(C)(=O)=O)CC2)CC1` [GSK1904529], the Kinases covered was “INSR”.
With `CN(C)C/C=C/C(=O)Nc1ccc(C(=O)Nc2cccc(Nc3ncc(Cl)c(-c4c[nH]c5ccccc45)n3)c2)cc1` [THZ1] the Kinases covered was “INSR”.

What follows are compounds tested on IRAK1.
In the case of `COC[C@@H](C)N[C@H]1CC[C@H](Nc2cc(-c3cccc(NCC4(C#N)CCOCC4)n3)c(Cl)cn2)CC1` [NVP-2], the Kinases covered is reported as “IRAK1”.
With `Cc1cc(NC(=O)c2cccc(NC(=O)/C=C/CN(C)C)c2)ccc1Nc1nccc(-c2cccnc2)n1` [JNK-IN-7] the Kinases covered was “IRAK1”.
For `COc1cc2ncnc(Nc3ccc(F)c(Cl)c3)c2cc1O[C@H]1CC[C@H](N)CC1` [BIBW3133BS], the Kinases covered was “IRAK1”.

These compounds were tested on JAK2.
`NC(=O)c1cccnc1COc1cc(-c2ccc(N3CCOCC3)nc2)cc2ncccc12` [BI01125081] was tested, and the Kinases covered was “JAK2”.
For `COc1cc(Nc2nccc(N3CCC(NC(=O)C4COc5ccccc5O4)C3)n2)cc(OC)c1OC` (stereo not shown) [GSK1379761], the Kinases covered was “JAK2”.
For `C[C@@H]1CCN(C(=O)CO)C[C@@H]1N(C)c1ncnc2[nH]ccc12` [PFE-PKIS 34], the Kinases covered was “JAK2”.
